Rows were chosen to be rich in hits. Some 1.3% of all compounds tested hit in one or more screens of this group.
TrxR1 inh – qHTS Assay for Inhibitors of Mammalian Selenoprotein Thioredoxin Reductase 1 (TrxR1): qHTS | Potency, µM (highest dose often 114 µM), without a hit: at the highest dose activity change, negative = inhibition, actives largely listed as inhibitors | actives 1% (n = 390,000) | Thioredoxin reductase 1, cytoplasmic (Rattus norvegicus), O89049 | AID 588453, 2011 | recombinant rTrxR1, NADPH fluorescence consumption, selenite substrate; note: nearly all actives have a fitted effect of over 65% in size
Target sequence (O89049 whole entry, looked up): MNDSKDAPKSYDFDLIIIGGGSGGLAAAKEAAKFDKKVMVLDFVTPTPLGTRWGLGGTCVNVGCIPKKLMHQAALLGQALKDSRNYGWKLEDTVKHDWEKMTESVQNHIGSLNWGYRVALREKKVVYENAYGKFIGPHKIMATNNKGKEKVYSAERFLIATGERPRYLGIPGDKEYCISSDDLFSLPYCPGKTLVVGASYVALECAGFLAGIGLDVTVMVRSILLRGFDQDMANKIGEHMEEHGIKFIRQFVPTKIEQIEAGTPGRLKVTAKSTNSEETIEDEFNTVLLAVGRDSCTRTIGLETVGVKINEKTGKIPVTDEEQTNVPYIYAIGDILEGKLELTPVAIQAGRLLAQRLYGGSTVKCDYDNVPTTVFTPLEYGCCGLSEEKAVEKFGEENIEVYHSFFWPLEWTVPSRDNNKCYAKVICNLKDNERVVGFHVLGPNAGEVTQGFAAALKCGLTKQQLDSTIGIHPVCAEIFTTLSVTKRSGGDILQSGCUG
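Rat TrxR1 (90 nM in the dispensed reagent) was pre-reduced with 400 uM NADPH for 5 min at room temperature, then incubated with compound for 15 min. After 400 uM selenite was added, NADPH fluorescence (Ex 340/Em 450 nm) was followed for 8 min.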
Apoferritin bind – qHTS Assay for Identification of Novel General Anesthetics; apoferritin/1-aminoanthracene competitive binding, fluorescence; Potency, µM (series often up to 77.5 µM), without a hit: top-dose activity change, negative = displacement, actives largely listed as inhibitors; actives 0.074% (n = 350,000); AID 485281, 2010; note: nearly all actives have a fitted effect of over 20% in size
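10 uM apoferritin + 50% sat. 1-AMA, PBS; cpd 10 min RT; Ex380/Em535 endpoint; normalized to free probe vs complex; 4-param Hill fit; propofol titration as pos. ctrl.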
GALK inh – qHTS Assay for Inhibitors of Human Galactokinase (GALK); AID 1868, 2009; Purified GALK, Kinase-Glo residual ATP luminescence; actives 0.007% (n = 270,000); Potency, µM (series often up to 57.5 µM), for the others: top-dose activity change, negative = inhibition, usual class: inhibitors
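5 nM enzyme, 35 uM ATP, 100 uM galactose, 20 mM HEPES pH8.0, 5 mM MgCl2; 1 h RT; residual ATP by Kinase-Glo Plus luminescence, qHTS format.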
PKM2 act – qHTS Assay for Activators of Human Muscle isoform 2 Pyruvate Kinase; actives 0.34% (n = 260,000); purified PKM2, Kinase-Glo ATP luminescence, activation; response scale: 0% is enzyme alone, no compound; Pyruvate kinase PKM (Homo sapiens), P14618; AID 1631, 2009; Potency, µM (top dose mostly 57.5 µM), inactives show at the top dose activation, actives largely listed as activators; note: nearly all actives have a fitted effect of over 55% in size
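ATP formation by purified human PK-M2, quantified via coupled luciferase luminescence after 1 h at room temperature with 0.1 mM ADP and 0.5 mM PEP final.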
TrxR1 substrate – qHTS Assay for Substrates of Mammalian Selenoprotein Thioredoxin Reductase 1 (TrxR1): qHTS | Thioredoxin reductase 1, cytoplasmic (Rattus norvegicus), O89049 | purified TrxR1 substrate turnover, NADPH consumption readout | Potency, µM (top dose mostly 114 µM), without a hit: top-dose activity change, negative = substrate turnover | actives 0.01% (n = 390,000) | AID 588456, 2011; note: nearly all actives have a fitted effect of over 50% in size
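Rat TrxR1, dispensed at 90 nM, was prereduced with 400 uM NADPH (final) for 5 min at ~22 deg C, then incubated with compound 15 min before 400 uM selenite. A first-read NADPH fluorescence drop versus no-compound background flagged substrates.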
mIDH1 inhibitor – qHTS for Inhibitors of mutant isocitrate dehydrogenase 1 (IDH1): qHTS | Isocitrate dehydrogenase [NADP] cytoplasmic (Homo sapiens), O75874 | IDH1-R132H enzyme, NADPH consumption, diaphorase/resazurin fluorescence | Potency, µM (series often up to 76.6 µM), inactives show at the highest dose activity change, negative = inhibition, usual class: inhibitors | actives 0.093% (n = 390,000); note: nearly all actives have a fitted effect of over 65% in size
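IDH1-R132H (0.5 ug/mL) preincubated 30 min with compound, then NADPH (0.016 mM) and alpha-KG (2 mM) added; 80 min at RT, pH 7.5. Remaining NADPH coupled via diaphorase/resazurin to fluorescence (540/590 nm); concentration-response curves normalized to no-enzyme control.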
The depositor's hits bear a star; ? = inconclusive; / = no result shown; [ ] = another dose, or the depositor's remark. Calls come from the whole dose curve; as a rule, active = well fitted curve in the direction sought with a large enough effect; inconclusive = small, poorly fitted or top-dose-only effect, or another doubt; inactive = no such curve, though single readings can be large; an effect the other way counts as inactive or inconclusive. % is set by controls: 0 for no effect and ±100 for the full control effect; potency is the fitted concentration of half-maximal effect.

SMILES	TrxR1 inh	Apoferritin bind	GALK inh	PKM2 act	TrxR1 substrate	mIDH1 inhibitor
CC(=O)c1ccc(NC(=O)c2ccc3nc(-c4ccco4)c(-c4ccco4)nc3c2)cc1	2.51µM*	-17.5%	-2.6%	24.0%	1.4%	5.5%
CC(C)Cn1c(SCc2cccc(F)c2)nc2ccsc2c1=O	-10.7%	71.7%	/	/	-11.3%	15.8%
Cc1ccc(Cn2cc3c(n2)-c2c(oc(C(=O)Nc4ccc(F)cc4F)c2C)CC3)cc1	27.0%	4.6%	/	/	0.8%	-6.1%
Cc1cccc(Cn2cnc3c(cnn3C(C)(C)C)c2=O)c1	1.2%	/	/	/	-9.1%	/
Cc1cccc2cc(CN(CC3CCCO3)C(=O)c3ccco3)c(=O)[nH]c12 (configuration not stated)	15.8µM*	-17.5%	-2.0%	-0.4%	9.2%	9.7%
COc1ccccc1Cn1c(SCC(=O)C(C)(C)C)nc2ccccc2c1=O	1.6%[57.1 µM]	2.5%	/	/	-1.7%[57.1 µM]	12.3%
COC(=O)CS(=O)(=O)c1nnc([C@H](Cc2ccccc2)NC(=O)OC(C)(C)C)o1	1.26µM*	-16.8%	4.4%	?	1.3%	-1.6%
CCc1[nH]c(=O)[nH]c1C(C)S(=O)(=O)c1ccc(C)cc1 (configuration not stated)	1.12µM*	2.7%	6.4%	0.1%	11.6%[57.1 µM]	-4.6%
CN(C)c1ccc(/C=C/c2ccc3ccccc3[n+]2C)cc1	-11.7%	-10.8%	5.9%	-31.9%	-6.2%	9.0%
N#C/C(=C\c1cc(Br)ccc1F)C(=O)NC1CC1	20µM*	-3.1%	0.2%	8.6%	-1.5%	-1.3%
C=CCNc1oc(-c2cccc(F)c2)nc1C#N	7.08µM*	/	/	/	-0.9%	/
Cc1nnc(NC(=O)c2nc(S(=O)(=O)Cc3ccccc3)ncc2Cl)s1	12.6µM*	-0.6%	-7.7%	/	-1.4%	1.6%
Cc1cc(Nc2ccc(O)cc2)n2c(nc3ccccc32)c1C#N	-12.6%	-6.2%	0.7%	-1.6%	-15.7%	-1.8%
Cc1cc2nc(-c3ccc(NC(=O)c4ccccc4F)cc3)oc2cc1C	17.7%	37.0%	/	/	185.7%	0.0%
Cn1cccc1CC(=O)N/N=C/C=C/c1ccco1	50.1µM*	-4.5%	2.9%	?	-4.4%	5.0%
COc1ccc(C(C)=O)cc1COc1cccc2c1OC(C)(C)C2	31.6µM*	-3.0%	-4.9%	6.7%	9.1%	7.1%
COC(=O)c1ccc(=O)c2nc3/c(=C/O)c(O)cc(=O)c3[nH]c12	56.2µM*	-12.9%	/	-4.0%	-16.9%	21.4%
O=C1CC2(CCCCC2)CC(=O)N1CCc1ccccc1	-8.4%[2.29 µM]	/	/	/	-4.9%[2.29 µM]	2.8%
Cc1ccc2[nH]c(=O)c(CN(CCCO)Cc3nnnn3Cc3ccco3)cc2c1	28.2µM*	/	/	/	0.4%	/
Oc1cc2c(cc1O)[C@H]1c3ccc(O)c(O)c3OC[C@@]1(O)C2	10µM*	/	/	/	3.1%	1.6%
CC(C)CCNC(=O)c1ccc2nc(Cc3ccccc3)oc2c1	23.8%[57.1 µM]	-11.9%	/	/	2.2%[57.1 µM]	-2.5%
CCCCCCCCCCS(=O)(=O)N/N=C/c1ccc([N+](=O)[O-])cc1	-5.4%	20µM*	-7.2%	3.8%	-20.9%	1.8%
